In the library only some 11% were active in any assay of this set; here they are far more common.
ALDH1A1 inh: qHTS Assay for Inhibitors of Aldehyde Dehydrogenase 1 (ALDH1A1); Aldehyde dehydrogenase 1A1 (Homo sapiens), P00352; Purified ALDH1A1, NADH fluorescence, propionaldehyde substrate; Potency, µM (doses to about 75.3 µM), for the others: at the highest dose activity, negative = inhibition, actives largely listed as inhibitors; 220,000 compounds, 7.3% hits; AID 1030, 2008; active = well fitted inhibition curve with a large enough effect, not every such curve was filed as active; inconclusive = small, poorly fitted or top-dose-only effect, or another doubt; inactive = no such curve, though single readings can be large or run the other way;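 also: potency is read from the fitted curve at half-maximal effect; plate controls were no enzyme wells and a reference inhibitor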
Target sequence (P00352 whole entry, looked up): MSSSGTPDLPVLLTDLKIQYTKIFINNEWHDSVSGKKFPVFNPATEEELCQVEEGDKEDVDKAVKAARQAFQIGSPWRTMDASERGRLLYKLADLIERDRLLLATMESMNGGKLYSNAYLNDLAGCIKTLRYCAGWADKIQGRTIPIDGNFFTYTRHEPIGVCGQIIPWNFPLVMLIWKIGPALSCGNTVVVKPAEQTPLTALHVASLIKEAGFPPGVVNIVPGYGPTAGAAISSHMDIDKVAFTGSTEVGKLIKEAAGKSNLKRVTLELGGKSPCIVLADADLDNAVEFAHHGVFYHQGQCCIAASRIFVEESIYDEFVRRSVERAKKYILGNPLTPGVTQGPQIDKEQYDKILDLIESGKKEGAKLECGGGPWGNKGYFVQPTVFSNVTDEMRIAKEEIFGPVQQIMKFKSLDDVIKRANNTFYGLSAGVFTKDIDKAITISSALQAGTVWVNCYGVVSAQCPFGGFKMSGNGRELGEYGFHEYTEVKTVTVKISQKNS
HPGD inh: qHTS Assay for Inhibitors of HPGD (15-Hydroxyprostaglandin Dehydrogenase). 15-hydroxyprostaglandin dehydrogenase [NAD(+)] (Homo sapiens), P15428. purified HPGD, NADH fluorescence kinetic, PGE2 substrate. Potency, µM, without a hit: top-dose activity change, negative = inhibition, usual class: inhibitors. 150,000 compounds, 4.3% hits; active = well fitted inhibition curve with a large enough effect, not every such curve was filed as active; inconclusive = small, poorly fitted or top-dose-only effect, or another doubt; inactive = no such curve, though single readings can be large or run the other way; also: potency is read from the fitted curve at half-maximal effect; % is scaled to controls: 0 for no effect and ±100 for the full control effect
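20 nM HPGD preincubated 15 min at room temperature with compound in 50 mM Tris-HCl pH 8, 0.01% Tween 20. Started with 1 mM NAD+ and 30 uM prostaglandin E2; NADH fluorescence (360/450 nm) read 5 times over 30-s intervals, last minus first.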
HTT aggregate: qHTS Multiplex Assay to Identify Dual Action Probes in a Cell Model of Huntington: Aggregate Formation (GFP); Potency, µM (highest dose often 46.1 µM), inactives show at the highest dose activity change, negative = inhibition, most hits filed as inhibitors; 220,000 compounds, 1.1% hits; PC12 HttQ103-GFP aggregates, Acumen cytometry, 40 h; also: potency is read from the fitted curve at half-maximal effect; % is scaled to controls: 0 for no effect and ±100 for the full control effect; nearly all actives have a fitted effect of over 60% in size
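Read-out: GFP aggregate count by laser scanning cytometer (488 nm excitation, 500-530 nm emission, 1–25 µm objects >6 SD above background). Cells: PC12, inducible HTTex1-Q103-GFP, 100 nM tebufenozide; compounds titrated.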
HTT cytoprotect: qHTS Multiplex Assay to Identify Dual Action Probes in a Cell Model of Huntington: Cytoprotection (ATP). PC12 HTT-Q103 induced, cytoprotection, ATP luminescence, 40 h. Potency, µM (doses to about 56.4 µM), without a hit: cytoprotection (ATP increase), hits mostly activators. 230,000 compounds, 0.14% hits; also: potency is read from the fitted curve at half-maximal effect; % of control where 0% means no effect; nearly all actives have a fitted effect of over 45% in size
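Rat PC12, Q103 Htt exon1-GFP fusion, ecdysone promoter; tebufenozide inducer 100 nM final; compound titration; qHTS, 1500 cells/well; ATPlite luminescent read.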
CBFb RUNX1 block: qHTS Assay for Compounds Blocking the Interaction Between CBF-beta and RUNX1 for the Treatment of Acute Myeloid Leukemia | 230,000 tested, under 10 active | Runt-related transcription factor 1 (Homo sapiens) + Core-binding factor subunit beta … | AlphaScreen CBFb-His/RUNX1-biotin binding, biochemical | AID 1477, 2009 | Potency, µM (top dose mostly 59.8 µM), for the others: top-dose activity, negative = inhibition, hits mostly inhibitors; also: % of control where 0% means no effect
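CBF-beta (His) and RUNX1 (biotin), 30 nM each; 20 min preassociation; + compound, 15 min; + beads 50 ng each (Ni, streptavidin), 90 min; RT; AlphaScreen read.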
PNC inhibitor: High Content Assay for Compounds that inhibit the Assembly of the Perinucleolar Compartment | AID 2417, 2010 | PC3M PTB-GFP, PNC prevalence imaging, 16 h; stronger effect = lower value | 140,000 compounds, 3.1% hits | activity change (PNC), negative = inhibition, % at 10 µM;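 active = readout at or below -70, meaning at least 70% loss of cells showing the perinucleolar compartment, a nuclear body marking cancer cells; inconclusive = readout between -30 and a set limit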;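 also: plate controls were DMSO wells for no effect and camptothecin positive control wells for full effect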
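Compounds are pinned in duplicate onto adhered PC3M cells stably expressing GFP-tagged PTB and incubated 16 h at 37 C. Cells are then fixed, nuclei stained with Hoechst, and PNC-positive cells counted.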
Numbers without * were called inactive; ? = inconclusive; · = not tested or not shown; [ ] = another dose, or the depositor's remark. Unless noted, calls follow the shape of the dose curve; as a rule, active = well fitted curve in the direction sought with a large enough effect; inconclusive = small, poorly fitted or top-dose-only effect, or another doubt; inactive = no such curve, though single readings can be large; an effect the other way counts as inactive or inconclusive.

SMILES | ALDH1A1 inh | HPGD inh | HTT aggregate | HTT cytoprotect | CBFb RUNX1 block | PNC inhibitor
CCOC(=O)c1[nH]c(C)c(C(=O)NCc2ccccn2)c1C | 0% | -7% | -17% | 22%[10 µM] | 0% | -100*
Cc1cccc(OCCn2c(S(=O)(=O)O)nc3ccccc32)c1 | -28% | -6% | 12% | 0% | 0% | -3
Cc1noc(C)c1-c1cncnc1-n1ccnc1 | 8% | · | · | 18% | · | ·
CCOc1ccc(NC(=S)NC(=O)/C=C/c2ccc(C)cc2)c([N+](=O)[O-])c1 | ? | ? | 10% | 15% | -13% | 12
CCc1n[nH]c(=S)n1/N=C/c1c(C)nn(-c2ccccc2)c1Cl | 2% | · | -9% | 9%[10 µM] | 0% | ·
CCN(CC)CCNC(=O)c1ccc(Cc2nc3ccccc3[nH]2)cc1 | 11% | 0% | · | · | · | ·
O=S(=O)(c1ccc(N2CCN(c3ccc(F)cc3)CC2)cc1)N1CCCC1 | 11% | -21% | 10% | -22% | 4% | 16
N#CCCn1c(Cl)nc2ccccc21 | -5% | -7% | · | -7%[0.074 µM] | 7% | -86*
O=C(NC(c1ccccc1)c1ccccc1)c1ccc(=O)[nH]n1 | 4.5µM* | · | ? | 18% | 6% | ·
COc1cc(CN(C)Cc2ccccc2)cc(OC)c1O | 0% | -2% | -6% | -3% | 1% | ?
COc1ccccc1N(O)C1CC(=O)N(c2ccc(F)cc2)C1=O (centres undefined) | 1.3µM* | 22µM* | 9% | 8%[10 µM] | -9% | 32
COc1ccccc1N1CCN(C(CNS(=O)(=O)c2ccc(C)cc2)c2cccnc2)CC1 (centres undefined) | ? | -1% | -1% | -2% | -11% | -82*
CCOc1cc(CNc2ccc(O)cc2)cc(Br)c1OCc1ccccc1F | 28µM* | -5% | 13% | 7%[10 µM] | -7% | ?
COc1ccc(C)cc1-n1nnnc1SCC1CCCCO1 (centres undefined) | 32µM* | -21% | 3%[9.22 µM] | -11% | 5% | 9
Cc1ccc(-n2cc(CN3CCC(O)(c4ccccn4)CC3)c(-c3ccc(F)cc3)n2)cc1 | -7% | · | -4%[9.22 µM] | -18%[10 µM] | -3% | ·
O=C(NC1CC1)c1cc2c(s1)-c1ccccc1OC2 | ? | ? | 6.3µM* | -29% | 4% | ?
COc1ccccc1C(=O)COC(=O)c1ccc(N(C)C)cc1 | ? | · | 20% | -34% | 4% | ·
COCCCNC(=O)c1ccc(N2CCCC2)c(NS(=O)(=O)c2ccc(C)cc2)c1 | 14µM* | -25% | ? | -27%[0.074 µM] | 2% | 7
Cc1cccc(C(=O)CC(=O)c2cc(Cl)ccc2O)c1 | 1% | 16µM* | 13µM* | -45% | 6% | 26
O=C1c2oc3ccc(Cl)cc3c(=O)c2C(c2ccccn2)N1CCCN1CCOCC1 (centres undefined) | 7.9µM* | -29% | -14% | -1%[10 µM] | 7% | -23
CC(C)COc1ccc(C(=O)NCc2ccco2)cc1 | ? | 16µM* | -16% | -13% | -2% | ?
COC(=O)N/N=C/c1ccc(Oc2ccccc2)cc1 | -4% | · | -9% | -58% | 4% | ·
Cc1ccc(Oc2ccc(NC(=O)CSc3n[nH]c(N)n3)cc2)cc1 | ? | -24% | ? | · | -7% | 12
CCOC(=O)C1=C(C)Nc2ncnn2C1c1c[nH]c2ccccc12 (centres undefined) | -17% | -13% | 21% | 28%[0.074 µM] | 8% | -21
